Screening results (PubChem)
Shown are actives, neighbours in structure and some others; about 21% of the full set was active somewhere.
Gal4-VP16 FLuc = counter-screen for ROR gamma inhibitors: Gal4-VP16 reporter; Drosophila S2 Gal4-VP16 UAS-luciferase, luminescence, 20 h; Potency, µM (highest dose often 53.6 µM), without a hit: top-dose activity, negative = inhibition, usual class: inhibitors; actives 3.5% (n = 310,000);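 note: Gal4-VP16 expression switched on by copper sulfate through the metallothionein promoter; potency is the fitted concentration of half-maximal effect; nearly all actives have a fitted effect of over 50% in size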
IL1B secr inh = blocks inflammasome-driven IL-1 beta release | activity change, % at 57.5 µM | actives 4.7% (n = 360,000) | THP-1 LPS/ATP IL-1B secretion, AlphaLISA, 16 h; hits give low values; in the data active = activity change below about -50%; inconclusive = mostly about -30% to -49%
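Secreted IL-1B measured by AlphaLISA bead assay after 16 h compound exposure of THP-1 cells; compounds (final up to 57.5 uM) added 1 h before LPS (250 ng/mL) and ATP (1.25 mM) stimulation; lower signal means less secretion.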
TDP1 cell CPT = growth inhibition of DT40 Tdp1-/-;hTDP1 cells with camptothecin (screen for TDP1 inhibitors); AID 686979; Potency, µM (series often up to 46.2 µM), inactives show top-dose activity change, negative = growth inhibition, actives largely listed as inhibitors; actives 12% (n = 420,000); chicken DT40 Tdp1-/-;hTDP1 cells + 20 nM CPT, ATP luminescence, 48 h; note: potency is the fitted concentration of half-maximal effect; nearly all actives have a fitted effect of over 55% in size
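Cell growth measured by CellTiter-Glo luminescence after a minimum 48 h, 37 C compound exposure with 20 nM CPT in Tdp1-knockout DT40 cells stably expressing hTDP1, seeded 400/well; qHTS titration format.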
RORg inh = blocks mouse ROR gamma transcriptional activity. P51450. Drosophila S2 Gal4-RORgamma UAS-luciferase reporter, 20 h. Potency, µM (highest dose often 53.6 µM), inactives show at the highest dose activity change, negative = inhibition, actives largely listed as inhibitors. actives 5.4% (n = 310,000). AID 2551; note: potency is the fitted concentration of half-maximal effect; nearly all actives have a fitted effect of over 60% in size
Target sequence (P51450 whole entry, looked up, the tested form may be a part): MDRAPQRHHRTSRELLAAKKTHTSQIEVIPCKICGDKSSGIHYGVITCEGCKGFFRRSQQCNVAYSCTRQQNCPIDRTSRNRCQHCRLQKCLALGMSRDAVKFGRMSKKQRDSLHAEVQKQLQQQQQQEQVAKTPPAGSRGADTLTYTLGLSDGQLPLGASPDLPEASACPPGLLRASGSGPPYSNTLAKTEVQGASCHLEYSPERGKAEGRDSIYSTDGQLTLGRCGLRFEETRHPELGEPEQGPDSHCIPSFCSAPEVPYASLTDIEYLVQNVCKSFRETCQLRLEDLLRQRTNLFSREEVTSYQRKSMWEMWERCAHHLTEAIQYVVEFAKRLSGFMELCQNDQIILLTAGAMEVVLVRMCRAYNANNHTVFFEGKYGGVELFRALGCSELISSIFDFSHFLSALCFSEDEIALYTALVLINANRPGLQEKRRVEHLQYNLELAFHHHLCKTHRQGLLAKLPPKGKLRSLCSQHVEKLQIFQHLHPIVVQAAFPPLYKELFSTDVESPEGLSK
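Compounds are pin-transferred onto Drosophila Schneider cells expressing a copper-inducible Gal4–ROR gamma transactivation domain fusion. After 1 hr, copper sulfate is added to 700 uM final; luciferase is read 20 hr later.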
TDP1 cell noCPT = qHTS for Inhibitors of human tyrosyl-DNA phosphodiesterase 1 (TDP1): qHTS in cells in absence of CPT; DT40 Tdp1-/- hTDP1 cells, no CPT, ATP luminescence, 48 h; Potency, µM (series often up to 46.2 µM), for the others: at the top dose activity change, negative = growth inhibition, actives largely listed as inhibitors; actives 15% (n = 420,000); AID 686978, 2013; note: potency is the fitted concentration of half-maximal effect; nearly all actives have a fitted effect of over 55% in size
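Seeded 400 DT40-hTDP1 cells/well (vehicle DMSO, no 20 nM CPT); pinned compounds; ≥48 hr at 37 °C; CellTiter-Glo luminescence as viability measure.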
ELG1 repair inh = blocks ELG1-dependent DNA repair in HEK293T cells. actives 2.3% (n = 330,000). Potency, µM (highest dose often 46.1 µM), without a hit: at the highest dose activity change, negative = inhibition, most hits filed as inhibitors. AID 504467. HEK293T ELG1-luciferase reporter, luminescence, 16 h; DNA damage induced by 5-fluorouridine; note: potency is the fitted concentration of half-maximal effect; nearly all actives have a fitted effect of over 55% in size
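DMSO vehicle served as the neutral condition. Each well held 2,000 cells given 5-fluorouridine plus compound; after 16 hr at 37 °C/5% CO2, ONE-Glo was added and luciferase measured 30 min later.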
Active calls of the source: *; [ ] = dose if it differs, or a comment. Unless noted, calls come from the whole dose curve; as a rule, active = well fitted curve in the direction sought with a large enough effect; inconclusive = small, poorly fitted or top-dose-only effect, or another doubt; inactive = no such curve, though single readings can be large; an effect the other way counts as inactive or inconclusive. % is set by controls: 0 for no effect and ±100 for the full control effect.

How did CCC(=O)N1c2ccc(S(=O)(=O)N3CCN(c4ccc([N+](=O)[O-])cc4)CC3)cc2CC1C (stereo not drawn) do in these assays?
Gal4-VP16 FLuc: inconclusive; IL1B secr inh: 5; TDP1 cell CPT: 9.2µM*; RORg inh: inconclusive; TDP1 cell noCPT: 7.3µM*; ELG1 repair inh: 5%

How did Cc1cc(C)cc(N(C(=O)c2csnn2)C(C(=O)NC2CCCCC2)c2ccccn2)c1 (stereo not drawn) do in these assays?
Gal4-VP16 FLuc: -1%; IL1B secr inh: 7; TDP1 cell CPT: -19%; RORg inh: -18%; TDP1 cell noCPT: inconclusive; ELG1 repair inh: 2%

Results for O=C1Nc2ccccc2N(O)N1c1ccc(Cl)cc1 ?
Gal4-VP16 FLuc: -11%; IL1B secr inh: 0; TDP1 cell CPT: 17%; RORg inh: 2%; TDP1 cell noCPT: 11%; ELG1 repair inh: 9%

Results for COc1cccc(C(=O)N(Cc2cc3cc4c(cc3nc2N(C)C)OCO4)CC2CCCO2)c1 (stereo not drawn) ?
TDP1 cell CPT: 0%[9.04 µM]; TDP1 cell noCPT: -14%

Results for CC1(c2nc3ccccc3[nH]2)CCCC2=Nc3ccccc3CN21 (stereo not drawn) ?
IL1B secr inh: -14; TDP1 cell CPT: inconclusive; TDP1 cell noCPT: 18µM*

Results for CC1(C(=O)NS(=O)(=O)C2CC2)CCN(C(=O)CSc2ccccc2)C1 (stereo not drawn) ?
IL1B secr inh: 13; TDP1 cell CPT: -22%; TDP1 cell noCPT: 13%

Results for CCCCCN1C=CC(=C2C(=O)c3ccccc3C2=O)C=C1 ?
Gal4-VP16 FLuc: 1.3µM*; IL1B secr inh: -18; TDP1 cell CPT: 13µM*; RORg inh: 1.1µM*; TDP1 cell noCPT: inconclusive; ELG1 repair inh: inconclusive

Results for Brc1ccc(-c2nc(N/N=C/c3cccnc3)c3ccccc3n2)cc1 ?
Gal4-VP16 FLuc: inconclusive; IL1B secr inh: 23; TDP1 cell CPT: 12µM*; RORg inh: inconclusive; TDP1 cell noCPT: 13µM*; ELG1 repair inh: inconclusive

How did Cc1ccc(Cl)cc1-c1cc(C(=O)NCC2CCCCC2)[nH]n1 do in these assays?
IL1B secr inh: -51*; TDP1 cell CPT: inconclusive; TDP1 cell noCPT: 18µM*

How did CCOC(=O)c1c(CN2CCCCC2)n(C)c2cc(Br)c(OC)cc12 do in these assays?
Gal4-VP16 FLuc: -8%; IL1B secr inh: -2; TDP1 cell CPT: inconclusive; RORg inh: -9%; TDP1 cell noCPT: 11µM*; ELG1 repair inh: -7%

What do the screens show for `COCCn1ccc2c(OCC(=O)Nc3cccc(OC)c3)cccc2c1=O`?
TDP1 cell CPT: inconclusive; TDP1 cell noCPT: 15µM*

Results for COc1ccc(-n2nc3c(N4CCC(C(=O)NCc5cccc(F)c5)CC4)nnc(C)c3c2C)cc1 ?
TDP1 cell CPT: 9.2µM*; TDP1 cell noCPT: 10µM*

How did S=C(NCCCN1CCOCC1)N1CCN(c2nc(-c3ccccc3)cs2)CC1 do in these assays?
Gal4-VP16 FLuc: -5%; IL1B secr inh: -87*; TDP1 cell CPT: inconclusive; RORg inh: -19%; TDP1 cell noCPT: 23µM*; ELG1 repair inh: inconclusive

What do the screens show for `COc1cc(C(C)=O)ccc1OCC(O)CN1CCN(c2cc(C)cc(C)c2)CC1` (stereo not drawn)?
Gal4-VP16 FLuc: 7%; IL1B secr inh: -15; TDP1 cell CPT: inconclusive; RORg inh: 17%; TDP1 cell noCPT: 16µM*; ELG1 repair inh: 13µM*

How did Cc1ccc(C(C(=O)NC2CCCCC2)N(C(=O)Cc2c[nH]c3ccccc23)c2ccccc2C)o1 (stereo not drawn) do in these assays?
Gal4-VP16 FLuc: inconclusive; IL1B secr inh: 21; TDP1 cell CPT: 26µM*; RORg inh: 20%[10 µM]; TDP1 cell noCPT: 21µM*; ELG1 repair inh: 21%

What do the screens show for `O=C(c1cn[nH]c1)c1cc(F)ccc1O`?
Gal4-VP16 FLuc: -10%; IL1B secr inh: -12; TDP1 cell CPT: -25%; RORg inh: 10%; TDP1 cell noCPT: -29%; ELG1 repair inh: 21µM*

Results for COc1ccc(CN2C(=O)C(CC(=O)NCc3cccc4ccccc34)CC(C(=O)N(C)C)=C2C)cc1 (stereo not drawn) ?
IL1B secr inh: 9; TDP1 cell CPT: 2%; TDP1 cell noCPT: -16%

How did Cc1c(C(=O)NCc2ccccc2Cl)sc2ncnc(NCC3CCCO3)c12 (stereo not drawn) do in these assays?
TDP1 cell CPT: -4%[9.04 µM]; TDP1 cell noCPT: -7%

What do the screens show for `CN(CC(=O)Nc1c(Cl)cccc1Cl)C(=O)CCC(=O)c1ccccc1`?
IL1B secr inh: -2; TDP1 cell CPT: -24%; TDP1 cell noCPT: -13%; ELG1 repair inh: 3%

What do the screens show for `CCC1Nc2ncnc(N3CCc4ccccc4C3)c2N(Cc2ccc(Cl)cc2)C1=O` (stereo not drawn)?
IL1B secr inh: -14; TDP1 cell CPT: 21µM*; TDP1 cell noCPT: inconclusive; ELG1 repair inh: inconclusive

Results for O=c1ccc2ccc(OS(=O)(=O)O)cc2o1 ?
Gal4-VP16 FLuc: 7%; RORg inh: -4%

What do the screens show for `CCCCCCn1cc(CN2CC(N3CCN(Cc4cccc(C)c4)CC3)CS2(=O)=O)nn1` (stereo not drawn)?
IL1B secr inh: -12; TDP1 cell CPT: inconclusive; TDP1 cell noCPT: 23µM*

How did CCOC(=O)c1c(NC(=O)CN2CCN(C(=O)c3ccco3)CC2)sc(C(N)=O)c1C do in these assays?
Gal4-VP16 FLuc: -8%; IL1B secr inh: -11; TDP1 cell CPT: -28%; RORg inh: -10%; TDP1 cell noCPT: 18µM*; ELG1 repair inh: 23µM*

How did NC(=O)C1CC(=O)N(c2ccc(OCc3ccc(Cl)cc3)cc2)C1 (stereo not drawn) do in these assays?
Gal4-VP16 FLuc: 1%; IL1B secr inh: -3; TDP1 cell CPT: inconclusive; RORg inh: 8%; TDP1 cell noCPT: 23µM*; ELG1 repair inh: inconclusive

How did CCN1CCN(CCCNC(=O)c2cnn(-c3ccccc3)c2C2CCN(C(=O)OC(C)(C)C)CC2)CC1 do in these assays?
TDP1 cell CPT: -10%; TDP1 cell noCPT: 1%
